From PubChem BioAssay AID1117361 (Southern Research Institute, 2015) come the findings set out here.

The whole screen tested about 3,600 compounds, of which about 900 (25%) were called active. The rule behind the calls is not given here. Not all results are given here. Results with a measured potency or affinity are listed apart.

For the assay, the target named is Protein Tat (Human immunodeficiency virus type 1 group M subtype B (isolate HXB2)) (UniProt P04608). Briefly: inhibitors of Tat binding to TAR RNA, dose response, counter-screen for Vif-APOBEC3G degradation inhibitor project, biochemical, fluorescence polarization, FAM-labeled TAR RNA (AID 1117361). To be noted: outcome: dose series up to 100 µM unless noted; series mostly up to 100 µM.
Take `N#Cc1ccccc1S(=O)(=O)N1CCN(C(=O)CN2CCCC2c2cccs2)CC1` (centres undefined): the call was inactive. In the case of `COc1ccc(C(C)NC(=O)C2C(=O)NC3(C)CC2c2ccccc2O3)cc1` (centres undefined) it was “inactive”; in that of `O=C(O/N=C\c1ccc(N2CCCCC2)c([N+](=O)[O-])c1)c1c(F)cccc1F`, “inactive”; in that of `Nc1nc2n(n1)C(c1c(F)cccc1Cl)CC(c1ccc(F)cc1)N2` (centres undefined), “inactive”. Take `CCOC(=O)Cn1c(=O)c2c(nc3n2CCN3Cc2ccccc2)n(C)c1=O`: the compound was called inactive. Take `O=C(Nc1ccccc1)c1ccc(S(=O)(=O)N(CCO)CCO)cc1`: the compound was called inactive. As for `COc1ccccc1NC(=O)C12CC3CC(C1)CC(c1ccc(C)cc1)(C3)C2`, the compound was classed as inactive.

Regarding `COc1ccc(N=c2scc(-c3ccc(OC)cc3)n2CCO)cc1`, the compound was classed as inactive. For `O=C(c1ccccc1Br)N1CCN(c2ccccc2)CC1`, the outcome was inactive. Consider `COc1cc(OC)cc(C(=O)NNC(=O)c2ccccc2Br)c1`, for which the call was inactive. Turning to `CC1=CC(C)(C)n2c(O)c(N=NC(N)=S)c3c(C)c(C)cc1c32`, the result was inactive. To `COc1ccccc1Oc1coc2cc(OC(=O)N3CCOCC3)ccc2c1=O` belongs “inactive”.

For `O=C(O)c1ccc(Sc2nnnn2-c2ccccc2)c([N+](=O)[O-])c1`, the compound was classed as inactive. To `CCCCN(C)C(=O)c1cn(CC)c2ccc(S(=O)(=O)N(C)C)cc2c1=O` belongs “inactive”; to `O=C(CCCc1c[nH]c2ccccc12)N1CCOCC1`, “inactive”.

Take `COc1ccccc1C(=O)Nc1ccc(S(=O)(=O)Nc2cc(C)nc(C)n2)cc1`: the result was inactive. Consider `O=C(O)c1ccc(NS(=O)(=O)c2cccc(C(=O)Nc3ccc([N+](=O)[O-])cc3)c2)cc1`, for which the outcome was inactive.

`CCn1c(C(=O)N2CCCC(C(=O)NCCc3ccc(C)cc3)C2)cc2sccc21` (centres undefined): the outcome was inactive. For `CCCNC(=O)c1cccc(Cn2nc(C)c(Br)c2C)c1`, the compound was classed as inactive.

`CCCCOCCCNC(=O)c1ccc(OCC)cc1`: the compound was called inactive. In the case of `O=C(NC1CCCC1)c1ccc(CNc2c(N3CCOCC3)c(=O)c2=O)cc1`, the compound was classed as inactive. In the case of `CC1(C)Oc2ccc(C(=O)NC3CCCC3)cc2N(CC(=O)NC2CCCC2)C1=O` it was “inactive”.

On to `CCC(Nc1nc(-c2ccccc2)nc2ccccc12)C(=O)O` (centres undefined), for which the result was inactive.

`Clc1ccc(Sc2oc(/C=N/n3cnnc3)cc2Br)cc1`: the call was inactive. In the case of `O=C1C(Cl)=C(Nc2ccc3cn[nH]c3c2)C(=O)c2ccccc21` it was “inactive”; in that of `C/C(=N\NC(=O)C(C)Oc1ccc([N+](=O)[O-])cc1)c1ccccn1` (centres undefined), “inactive”. `COC(=O)C1=C(C)N(C)C(C)=C(C(=O)OC)C1c1ccc(F)c(Br)c1`: the result was inactive.

Take `COc1cc(OC)cc(C(=O)NC2CCN(C(=O)N3c4ccccc4Sc4ccccc43)CC2)c1`: the result was inactive. To `Nc1c(-c2ccccc2Cl)cnn1-c1cccc([N+](=O)[O-])c1` belongs “inactive”; to `COC(=O)Nc1sc2c(c1C(=O)NCc1ccco1)CCCC2`, “inactive”; to `COc1ccc(-c2[nH]c(-c3ccc(C)cc3)nc2SCC(=O)NCc2ccco2)cc1OC`, “inactive”. To `O=C1CC(SC(=Nc2ccccc2)Nc2ccccc2)C(=O)N1c1ccc(Cl)cc1` (centres undefined) belongs “inactive”; to `O=C(NCc1ccc(F)cc1)C1CCCN(C(=O)Nc2ccccc2)C1` (centres undefined), “inactive”. As to `CCOC(=O)CC1COc2ccccc2N1C(=O)c1ccc(C)cc1` (centres undefined), the outcome was inactive.

With `CS(=O)(=O)NCc1nnc(SCc2ccccc2C(F)(F)F)o1`, the call was inactive.

Consider `CSc1oc(-c2ccccc2)nc1S(=O)(=O)c1ccc(C)cc1`, for which the result was inactive. In the case of `Cc1ccc2c(c1)c1ccc3c(c1n2C)C(=O)C=CC3=O`, the outcome was inactive. To `COc1ccc2c(c1)c1ccc3c(c1n2C)C(=O)C=CC3=O` belongs “inactive”. In the case of `COc1cc2c(cc1NC(=O)COC(=O)Cn1cnc3ccccc31)oc1ccccc12` it was “inactive”; in that of `CCOC(=O)C(CC(=O)O)=C(c1ccccc1)c1ccccc1`, “inactive”; in that of `CCOC(=O)CSc1nnc(-c2cccnc2)n1Cc1ccccc1`, “inactive”. As to `CCc1cccc(NC(=O)CN(C)S(=O)(=O)c2cccc3nsnc23)c1`, the result was inactive. To `O=C(OCc1c(Cl)cccc1Cl)c1cccnc1Cl` belongs “inactive”; to `Cc1ccc(-c2csc(NC(=O)C3CC=CCC3C(=O)O)c2C(=O)OC(C)C)cc1` (centres undefined), “inactive”. To `O=C(C1CCN(S(=O)(=O)N2CCC3(CC2)OCCO3)CC1)N1CCOCC1` belongs “inactive”; to `O=C(C1CCCO1)N1CCC(c2nc3ccccc3[nH]2)CC1` (centres undefined), “inactive”. Turning to `O=C(NCC1CC1)c1ccc2c3n(nc2c1)-c1ccccc1CO3`, the result was inactive. To `O=C(NNC(=O)c1ccccc1O)c1cc2ccccc2o1` belongs “inactive”. To `COc1ccc(C(=O)NCc2cn3cccc(C)c3n2)cc1OC` belongs “inactive”; to `COc1ccc(Cl)c(NCCC(=O)O)c1`, “inactive”.

Take `O=C(NCc1cccnc1)c1cc(S(=O)(=O)N2CCCCC2)ccc1Cl`: the compound was called inactive.

As to `CC(=O)Nc1ccc(/C=N/Nc2ccc(C(=O)c3c(C)cc4ccccn34)cc2[N+](=O)[O-])cc1`, the outcome was inactive. To `NS(=O)(=O)c1ccc(NC(=O)COC(=O)c2cc(Cl)ccc2[N+](=O)[O-])cc1` belongs “inactive”; to `Clc1ccc(/C(Cc2nc3ccccc3[nH]2)=N\Nc2ccccc2)cc1`, “inactive”. To `Cc1c(Cl)cccc1NC(=O)CC(Cc1ccccc1)C(=O)O` (centres undefined) belongs “inactive”; to `COC(=O)c1cc2c(ccn2-c2ccc(F)cc2)n1CC(C)C`, “inactive”; to `CC1CCN(c2nc3ccc(C(=O)N4CCN(Cc5ccccc5)CC4)cc3s2)CC1`, “inactive”.

As for `CCOC(=O)CSc1nnc(CNC(=O)c2cccs2)n1-c1ccccc1`, the result was inactive.

On to `O=C(COC(=O)c1ccc(O)cc1O)NNC(=O)c1cccs1`, for which the outcome was inactive. To `COc1cccc(OC)c1OCCOCCn1cnc2ccccc2c1=O` belongs “inactive”; to `COCC(=O)NCc1nc2ccccc2[nH]1`, “inactive [at 50 µM]”; to `CCn1c(CNc2ccc(Cl)cc2)nnc1SCc1ccccc1`, “inactive”. In the case of `COc1cccc(/C=N/NC(N)=S)c1OCc1ccccc1Cl` it was “inactive”; in that of `CCOC(=O)CSc1nnc(CNc2ccc(Cl)cc2)n1-c1ccccc1`, “inactive”. For `CCOc1cc(Cl)c(S(=O)(=O)NCc2ccccn2)cc1Cl`, the compound was classed as inactive. Take `Clc1ccc(CNc2ccc(CNc3ncn[nH]3)cc2)c(Cl)c1`: the result was inactive. Consider `CCCNC(=O)COC(=O)c1ccccc1OCc1ccc(Cl)cc1`, for which the compound was called inactive. As to `CCc1ccc(N2C(=O)Cc3c2nc(N)c(C#N)c3N)cc1`, the call was inactive. In the case of `CCOC(=O)Cn1nc(-c2ccccc2)c2cnc3ccc(C)cc3c21` it was “inactive”.
